One may read the AC50 as the midpoint of the concentration-response curve, whichever way the signal moves.

The source of these data is PubChem BioAssay (EPA / NIEHS).

Activity calls are given as the source filed them. How the source made its calls: active means hit-call score of the fitted dose curve at least 0.9, where 1 is the maximum; inactive means score below 0.9.

Test [1] is described as follows: ATG_GLI_CIS: Attagene CIS-FACTORIAL HepG2 Assay for human Zinc Finger Protein GLI1 (AID 2282945). The settings on record: HepG2, Attagene cis-factorial reporter mRNA, GLI element; actives raise or lower the signal. The method in brief:
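HepG2 cells transiently transfected with cis-promoter multiplexed reporter units report endogenous transcription factor activity. After 24 h chemical exposure, reporter mRNA was quantified by RT-PCR, 6-FAM labelling, HpaI digestion and capillary electrophoresis, with bidirectional fitting against DMSO.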

In test [2] the target is Bile acid receptor (Homo sapiens) (UniProt Q96RI1). Nature of the test: ATG_IR1_CIS: Attagene CIS-FACTORIAL HepG2 Assay for human Nuclear Receptor Subfamily 1 Group H Member 4 (NR1H4), IR1 submotif (AID 2282946). Conditions: IR1 reporter transcription, actives raise or lower the signal. The procedure, abridged: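 Transient MRTU transfection, HepG2; 24 h dosing; RNA → RT-PCR → 6-FAM primer extension → HpaI digest → capillary electrophoresis fluorescence. Gain/loss of signal fitted relative to DMSO.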

Test [3] can be described thus: ATG_ISRE_CIS: Attagene CIS-FACTORIAL HepG2 Assay for human Interferon Regulatory Factor 1 (IRF1) binding to an Interferon-Stimulated Response Element (ISRE) (AID 2282948). Conditions: HepG2 ISRE cis-reporter (Attagene), mRNA transcription readout; actives raise or lower the signal. The method in brief:
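Transiently transfected HepG2 cells carrying cis-element reporter units, dosed 24 hours. Reporter mRNA quantified by RT-PCR, fluorescent primer extension, HpaI digestion and capillary electrophoresis. Bidirectional fitting relative to DMSO.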

A short description of test [4]: ATG_M_32_CIS: Attagene CIS-FACTORIAL HepG2 Assay for M32 Transcription Factor (Internal Marker) (AID 2282949).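 Further: background control marker of the multiplexed CIS panel rather than a real target.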 Conditions: HepG2 Attagene cis-factorial M32 reporter, mRNA; actives raise or lower the signal. The procedure, abridged:
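HepG2 cells transiently transfected with multiplexed cis-regulated reporter units, dosed 24 h. Reporter mRNA quantified by RT-PCR, 6-FAM labelling, HpaI digestion and capillary electrophoresis; bidirectional fit vs DMSO.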

Test [5] is described as follows: ATG_M_06_CIS: Attagene CIS-FACTORIAL HepG2 Assay for M06 Transcription Factor (Internal Marker) (AID 2282950). The settings on record: HepG2 Attagene CIS-FACTORIAL M06 internal marker reporter; actives raise or lower the signal. The method in brief: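 HepG2 cells transiently transfected with cis-regulated multiple reporter transcription units were exposed to chemical for 24 h; reporter mRNA was quantified by RT-PCR, 6-FAM primer labelling, HpaI digestion and capillary electrophoresis, fitted bidirectionally against DMSO.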

The target in test [6] is Hypoxia-inducible factor 1-alpha (Homo sapiens) (UniProt Q16665). Briefly: ATG_HIF1a_CIS: Attagene CIS-FACTORIAL HepG2 Assay for human Hypoxia Inducible Factor 1 (HIF1A) (AID 2282951). The settings on record: HepG2 Attagene cis-factorial HIF1a reporter transcription; actives raise or lower the signal. The method in brief:
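Endogenous-TF cis reporter readout, human HepG2 cells, 24 h incubation; mRNA detected via RT-PCR and capillary electrophoresis fluorescence; DMSO-normalised bidirectional fitting.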

Test [7] concerns the target Hepatocyte nuclear factor 6 (Homo sapiens) (UniProt Q9UBC0). Nature of the test: ATG_HNF6_CIS: Attagene CIS-FACTORIAL HepG2 Assay for human Hepatocyte Nuclear Factor 6 (HNF6) (AID 2282952). The settings on record: HepG2 Attagene cis-factorial HNF6 reporter transcription; actives raise or lower the signal. The procedure, abridged:
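Multiplexed mRNA reporter assay in transfected HepG2; 24 h dosing; RT-PCR plus capillary electrophoresis fluorescence; DMSO-referenced bidirectional curve fitting.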

Test [8] addresses Heat shock factor protein 1 (Homo sapiens) (UniProt Q00613). Nature of the test: ATG_HSE_CIS: Attagene CIS-FACTORIAL HepG2 Assay for human Heat Shock Transcription Factor 1 (HSE) (AID 2282953). Conditions: HepG2 HSE cis-reporter, Attagene RNA transcription; actives raise or lower the signal. The procedure, abridged: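 HepG2 cells transiently transfected with multiple reporter transcription units under cis-regulatory promoter control, measuring endogenous transcription factor activity. After 24 h chemical exposure, reporter mRNA quantified by RT-PCR, fluorescent labelling, HpaI digestion and capillary electrophoresis; bidirectional fit versus DMSO.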

The nature of test [9]: ATG_MRE_CIS: Attagene CIS-FACTORIAL HepG2 Assay for human Metal Responsive Element (MRE) (AID 2282954). The settings on record: HepG2 MRE cis-reporter transcription, Attagene multiplex; actives raise or lower the signal. The procedure, abridged: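 Step one: transfect HepG2 with cis-regulated reporter units. Step two: dose 24 h. Step three: isolate RNA, RT-PCR, 6-FAM label, HpaI digest, capillary electrophoresis. Fit bidirectionally to DMSO.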

Test [10] can be described thus: ATG_PBREM_CIS: Attagene CIS-FACTORIAL HepG2 Assay for human Phenobarbital-responsive Enhancer Module (PBREM) (AID 2282955). The settings on record: HepG2 PBREM cis-reporter, Attagene multiplexed transcription; actives raise or lower the signal. The method in brief:
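Readout: reporter mRNA, fluorescent RT-PCR fragments separated by capillary electrophoresis. System: HepG2 transiently transfected with cis-regulated reporter units. Exposure: 24 h. Analysis: bidirectional, DMSO baseline.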

The target in test [11] is Paired box protein Pax-6 (Homo sapiens) (UniProt P26367). Nature of the test: ATG_Pax6_CIS: Attagene CIS-FACTORIAL HepG2 Assay for human Paired Box 6 (PAX6) (AID 2282956). Conditions: HepG2 CIS-FACTORIAL PAX6 reporter transcription, RNA readout; actives raise or lower the signal. The procedure, abridged:
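HepG2 cells transiently transfected with cis-promoter-driven multiplexed reporter units sensing endogenous transcription factor activity; 24 h chemical exposure. Reporter mRNA quantified by RT-PCR, 6-FAM labelling, HpaI digestion and capillary electrophoresis; bidirectional fit versus DMSO baseline.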

A short description of test [12]: ATG_PXRE_CIS: Attagene CIS-FACTORIAL HepG2 Assay for human Pregnane X Receptor Element (PXRE) (AID 2282957). The settings on record: HepG2 Attagene CIS-FACTORIAL PXRE reporter, mRNA; actives raise or lower the signal. The method in brief: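 Cells: HepG2, transiently transfected reporter units under cis promoter control. Exposure: 24 h. Detection: reporter mRNA via RT-PCR/CE fluorescence; bidirectional fitting, DMSO-referenced.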

A short description of test [13]: ATG_RORE_CIS: Attagene CIS-FACTORIAL HepG2 Assay for human RAR-related Orphan Receptor Element (RORE) (AID 2282959). The settings on record: HepG2 Attagene cis-factorial RORE reporter, mRNA; actives raise or lower the signal. The method in brief: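 Measured here: transcript induction of a cis-regulated reporter in HepG2 cells transiently transfected via FuGene 6. After 24 h, RNA was processed by RT-PCR and fluorescent capillary electrophoresis; DMSO defined baseline activity.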

Test [14] can be described thus: ATG_Sox_CIS: Attagene CIS-FACTORIAL HepG2 Assay for human SRY-box transcription factor (SOX) (AID 2282960). The settings on record: HepG2 Attagene cis-factorial SOX reporter, mRNA; actives raise or lower the signal. The method in brief: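 Using transiently transfected HepG2 cells, reporter transcription driven by cis elements was assessed 24 h after dosing. Signal was fluorescence of capillary-separated RT-PCR products, with DMSO defining baseline activity.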

For test [15], the target named is Transcription factor Sp1 (Homo sapiens) (UniProt P08047). Briefly: ATG_Sp1_CIS: Attagene CIS-FACTORIAL HepG2 Assay for human Specificity Protein 1 (Sp1) (AID 2282961). Conditions: HepG2 Sp1 cis-reporter transcription, actives raise or lower the signal. The procedure, abridged: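 After transient transfection of HepG2 cells with cis-promoter reporter units and 24 h chemical treatment, reporter transcripts were quantified by RT-PCR and capillary electrophoresis fluorescence. Gain- and loss-of-signal fitted against DMSO.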

Test [16] can be described thus: ATG_SREBP_CIS: Attagene CIS-FACTORIAL HepG2 Assay for human Sterol Regulatory Element Binding (SREBP) (AID 2282962). The settings on record: HepG2 Attagene cis-factorial SREBP reporter, mRNA; actives raise or lower the signal. The procedure, abridged:
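HepG2 cells transiently transfected with multiplexed cis-promoter reporter units sensing endogenous transcription factors; reporter mRNA measured 24 h after dosing by RT-PCR, 6-FAM labeling, HpaI digestion and capillary electrophoresis. Bidirectional fit versus DMSO.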

For test [17], the target named is Signal transducer and activator of transcription 3 (Homo sapiens) (UniProt P40763). Briefly: ATG_STAT3_CIS: Attagene CIS-FACTORIAL HepG2 Assay for human Signal Transducer and Activator of Transcription 3 (STAT3) (AID 2282963). Conditions: HepG2, Attagene cis-factorial STAT3 reporter transcription; actives raise or lower the signal. The procedure, abridged: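 Transcript-level reporter assay. HepG2 transient MRTU transfection, 24 h exposure, fluorescence detection after RT-PCR and CE; DMSO baseline.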

The nature of test [18]: ATG_TA_CIS: Attagene CIS-FACTORIAL HepG2 Assay for human TA Basal Promoter (AID 2282964). The settings on record: HepG2 Attagene CIS-factorial TA basal promoter reporter; actives raise or lower the signal. The method in brief: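 HepG2 cells transiently transfected with multiplexed cis-promoter reporter units, dosed 24 h. Reporter mRNA measured by RT-PCR, 6-FAM labelling, HpaI digestion and capillary electrophoresis; bidirectional fit versus DMSO baseline, serving as background control.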

The nature of test [19]: ATG_GRE_CIS: Attagene CIS-FACTORIAL HepG2 Assay for human Glucocorticoid Response Elements (GRE) (AID 2282947). Conditions: HepG2 GRE cis-reporter, Attagene multiplex mRNA; actives raise or lower the signal. The method in brief: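 Following 24 h chemical exposure of transiently transfected HepG2 cells, total RNA was reverse-transcribed and reporter cDNA amplified, fluorescently labelled and sized by capillary electrophoresis. Signal gain or loss was fitted relative to DMSO vehicle.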

The nature of test [20]: ATG_PPRE_CIS: Attagene CIS-FACTORIAL HepG2 Assay for human Peroxisome Proliferator-activated Response Element (PPRE) (AID 2282958). The settings on record: HepG2 PPRE cis-element reporter, Attagene transcription factor profiling; actives raise or lower the signal. The procedure, abridged: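 After human HepG2 hepatoma cells were transiently transfected with cis-promoter reporter constructs, they were exposed to test chemicals for 24 hours. Reporter RNA was then reverse-transcribed, PCR-amplified, FAM-labeled, HpaI-digested and quantified by capillary electrophoresis.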

Hepatocyte nuclear factor 6 (Homo sapiens), sequence (Q9UBC0 whole entry, looked up): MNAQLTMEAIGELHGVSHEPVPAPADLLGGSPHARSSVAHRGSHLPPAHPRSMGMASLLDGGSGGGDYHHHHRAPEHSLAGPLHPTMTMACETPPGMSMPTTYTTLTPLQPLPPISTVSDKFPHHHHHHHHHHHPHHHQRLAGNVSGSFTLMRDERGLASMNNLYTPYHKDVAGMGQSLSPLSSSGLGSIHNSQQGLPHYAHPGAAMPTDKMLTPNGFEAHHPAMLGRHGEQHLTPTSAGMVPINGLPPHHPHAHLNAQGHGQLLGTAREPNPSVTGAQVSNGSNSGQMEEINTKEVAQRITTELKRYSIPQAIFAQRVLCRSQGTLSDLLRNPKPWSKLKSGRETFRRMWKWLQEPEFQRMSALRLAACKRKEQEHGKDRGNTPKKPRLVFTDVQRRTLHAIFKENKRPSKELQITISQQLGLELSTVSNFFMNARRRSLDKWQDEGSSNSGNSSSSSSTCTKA
Signal transducer and activator of transcription 3 (Homo sapiens), sequence (P40763 whole entry, looked up): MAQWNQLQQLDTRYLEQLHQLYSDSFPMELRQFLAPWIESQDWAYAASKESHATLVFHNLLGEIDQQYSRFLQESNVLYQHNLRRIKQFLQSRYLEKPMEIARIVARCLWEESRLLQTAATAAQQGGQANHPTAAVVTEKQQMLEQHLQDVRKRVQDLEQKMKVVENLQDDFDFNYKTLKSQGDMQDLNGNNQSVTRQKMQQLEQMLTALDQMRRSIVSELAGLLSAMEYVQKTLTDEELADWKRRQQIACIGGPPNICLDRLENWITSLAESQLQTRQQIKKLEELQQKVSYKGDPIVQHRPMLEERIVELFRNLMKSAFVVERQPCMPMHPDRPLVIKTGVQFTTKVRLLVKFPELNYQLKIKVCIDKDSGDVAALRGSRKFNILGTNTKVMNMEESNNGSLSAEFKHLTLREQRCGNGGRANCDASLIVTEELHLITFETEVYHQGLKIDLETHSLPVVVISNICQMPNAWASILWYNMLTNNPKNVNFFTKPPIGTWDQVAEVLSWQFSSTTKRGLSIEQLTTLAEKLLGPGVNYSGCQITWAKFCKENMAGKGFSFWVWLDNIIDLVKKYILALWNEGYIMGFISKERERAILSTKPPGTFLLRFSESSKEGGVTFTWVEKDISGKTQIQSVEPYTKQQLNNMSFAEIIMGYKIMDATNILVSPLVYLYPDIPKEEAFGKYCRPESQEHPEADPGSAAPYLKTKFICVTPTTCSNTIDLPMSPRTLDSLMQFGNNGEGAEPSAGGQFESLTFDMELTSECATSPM
Bile acid receptor (Homo sapiens), sequence (Q96RI1 whole entry, looked up): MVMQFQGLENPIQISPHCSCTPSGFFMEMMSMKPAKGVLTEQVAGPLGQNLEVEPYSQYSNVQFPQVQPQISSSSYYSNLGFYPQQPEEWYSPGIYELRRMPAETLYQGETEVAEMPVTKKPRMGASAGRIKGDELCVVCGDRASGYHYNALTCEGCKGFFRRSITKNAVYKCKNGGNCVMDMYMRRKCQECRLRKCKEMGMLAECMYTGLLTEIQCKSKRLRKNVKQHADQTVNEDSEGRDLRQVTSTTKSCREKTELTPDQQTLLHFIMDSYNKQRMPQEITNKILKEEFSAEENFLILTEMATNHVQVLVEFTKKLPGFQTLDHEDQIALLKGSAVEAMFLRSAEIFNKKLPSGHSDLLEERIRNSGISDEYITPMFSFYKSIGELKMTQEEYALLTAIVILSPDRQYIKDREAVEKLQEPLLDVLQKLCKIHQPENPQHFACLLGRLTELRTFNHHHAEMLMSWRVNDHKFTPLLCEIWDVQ
Paired box protein Pax-6 (Homo sapiens), sequence (P26367 whole entry, looked up): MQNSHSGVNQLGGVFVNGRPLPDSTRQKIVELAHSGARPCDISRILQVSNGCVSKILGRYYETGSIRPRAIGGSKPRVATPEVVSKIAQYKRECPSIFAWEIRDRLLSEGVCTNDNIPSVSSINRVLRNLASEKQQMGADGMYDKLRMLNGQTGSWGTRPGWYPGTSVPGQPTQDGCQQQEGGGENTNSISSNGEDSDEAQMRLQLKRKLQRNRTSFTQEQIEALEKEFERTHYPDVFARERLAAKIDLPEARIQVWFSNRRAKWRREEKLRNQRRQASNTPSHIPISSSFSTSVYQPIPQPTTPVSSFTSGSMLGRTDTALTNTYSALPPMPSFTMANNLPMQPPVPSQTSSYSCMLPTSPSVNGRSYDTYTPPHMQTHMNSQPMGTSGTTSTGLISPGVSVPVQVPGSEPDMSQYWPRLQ
Hypoxia-inducible factor 1-alpha (Homo sapiens), sequence (Q16665 whole entry, looked up): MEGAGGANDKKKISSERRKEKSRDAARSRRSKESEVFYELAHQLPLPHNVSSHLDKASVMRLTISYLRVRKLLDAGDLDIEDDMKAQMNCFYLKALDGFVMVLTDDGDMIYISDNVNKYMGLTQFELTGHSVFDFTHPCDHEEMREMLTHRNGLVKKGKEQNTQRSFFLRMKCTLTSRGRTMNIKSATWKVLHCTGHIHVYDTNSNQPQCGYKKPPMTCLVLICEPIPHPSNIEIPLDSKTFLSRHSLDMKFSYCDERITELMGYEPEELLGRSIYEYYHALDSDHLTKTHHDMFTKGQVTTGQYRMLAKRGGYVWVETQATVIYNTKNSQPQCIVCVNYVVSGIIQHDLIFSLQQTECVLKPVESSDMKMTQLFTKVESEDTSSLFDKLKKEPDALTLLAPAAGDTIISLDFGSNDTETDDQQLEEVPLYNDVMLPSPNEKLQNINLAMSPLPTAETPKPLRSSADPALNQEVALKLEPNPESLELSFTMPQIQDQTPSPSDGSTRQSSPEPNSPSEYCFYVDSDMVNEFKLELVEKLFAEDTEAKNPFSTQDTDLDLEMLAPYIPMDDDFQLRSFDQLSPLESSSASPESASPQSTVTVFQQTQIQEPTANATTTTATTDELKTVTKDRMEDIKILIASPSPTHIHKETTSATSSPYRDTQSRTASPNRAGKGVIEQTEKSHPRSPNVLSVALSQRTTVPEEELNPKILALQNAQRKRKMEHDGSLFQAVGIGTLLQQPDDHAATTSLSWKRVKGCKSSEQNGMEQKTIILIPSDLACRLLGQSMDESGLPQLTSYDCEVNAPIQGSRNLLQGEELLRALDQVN
Heat shock factor protein 1 (Homo sapiens), sequence (Q00613 whole entry, looked up): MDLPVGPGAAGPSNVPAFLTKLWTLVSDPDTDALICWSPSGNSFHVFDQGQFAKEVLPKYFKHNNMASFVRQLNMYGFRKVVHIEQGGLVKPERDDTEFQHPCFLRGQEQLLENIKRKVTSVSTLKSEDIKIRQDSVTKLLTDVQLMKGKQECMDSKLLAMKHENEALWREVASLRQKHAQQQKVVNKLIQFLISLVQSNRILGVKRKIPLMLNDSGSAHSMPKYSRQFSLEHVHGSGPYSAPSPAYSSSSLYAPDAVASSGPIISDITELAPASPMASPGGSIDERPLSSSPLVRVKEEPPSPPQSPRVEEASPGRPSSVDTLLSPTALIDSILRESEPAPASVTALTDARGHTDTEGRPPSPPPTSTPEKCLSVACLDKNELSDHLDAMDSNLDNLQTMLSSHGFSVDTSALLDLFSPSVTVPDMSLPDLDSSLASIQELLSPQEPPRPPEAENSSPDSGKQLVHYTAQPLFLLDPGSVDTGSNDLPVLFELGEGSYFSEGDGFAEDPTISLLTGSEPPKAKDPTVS
Transcription factor Sp1 (Homo sapiens), sequence (P08047 whole entry, looked up): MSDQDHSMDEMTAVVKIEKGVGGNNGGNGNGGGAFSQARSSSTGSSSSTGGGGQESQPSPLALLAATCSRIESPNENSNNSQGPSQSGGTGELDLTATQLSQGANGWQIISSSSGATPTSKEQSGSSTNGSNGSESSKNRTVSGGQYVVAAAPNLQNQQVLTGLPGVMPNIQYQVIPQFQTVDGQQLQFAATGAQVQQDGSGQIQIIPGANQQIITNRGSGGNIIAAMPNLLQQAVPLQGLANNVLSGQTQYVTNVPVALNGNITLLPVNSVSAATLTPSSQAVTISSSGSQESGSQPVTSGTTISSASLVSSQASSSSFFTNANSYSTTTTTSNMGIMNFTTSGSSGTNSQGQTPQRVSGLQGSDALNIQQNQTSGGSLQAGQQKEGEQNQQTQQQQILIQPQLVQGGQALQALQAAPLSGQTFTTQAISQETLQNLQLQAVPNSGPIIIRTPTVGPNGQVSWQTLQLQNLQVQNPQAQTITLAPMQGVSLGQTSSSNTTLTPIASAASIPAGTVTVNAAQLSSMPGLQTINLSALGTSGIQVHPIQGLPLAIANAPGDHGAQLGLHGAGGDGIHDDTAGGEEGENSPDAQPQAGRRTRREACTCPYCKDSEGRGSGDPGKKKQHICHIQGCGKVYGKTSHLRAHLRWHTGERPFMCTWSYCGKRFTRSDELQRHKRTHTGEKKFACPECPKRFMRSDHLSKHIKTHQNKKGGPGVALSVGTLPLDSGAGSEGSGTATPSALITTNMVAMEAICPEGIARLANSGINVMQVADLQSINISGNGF

`CC(O)C(=O)O` (centres undefined): the molecule was classed as inactive in [1], in test [2], in test [3], in [4], in test [5] and in test [6]. The molecule was called inactive in test [7], in [8], in test [9], in [10], in test [11] and in [12]. Further, the molecule was classed as inactive in test [13], in test [14], in [15], in test [16], in test [17] and in test [18].

`CCCCCCCCC(=O)O`: the molecule was classed as inactive in test [1], in [19], in test [3], in test [4], in test [6] and in test [7]. For the same molecule, the molecule was classed as inactive in test [8], in [9], in [10], in test [11], in test [12] and in test [13]. In addition, the result in test [14], in test [15], in test [16], in test [17] and in [18] was inactive.

In the case of `C#C[C@]1(O)CC[C@H]2[C@@H]3CCC4=CC(=O)CC[C@@H]4[C@H]3CC[C@@]21C`, the molecule was classed as inactive in [1], in test [19], in test [3], in test [4], in test [8] and in [9]. In addition, the result in test [10], in test [11], in test [20], in test [13], in [14] and in test [15] was inactive. The outcome in test [16], in [17] and in [18] was inactive. The AC50 in test [12] was 26.9 µM (active) [middle of 4 runs].

As for `C=C(C)C(=O)OCCC(F)(F)C(F)(F)C(F)(F)C(F)(F)C(F)(F)C(F)(F)F`, the molecule was classed as inactive in test [1], in [2], in test [19], in [3], in test [4] and in test [6]. The result in [7], in test [8], in test [9], in test [10], in test [11] and in test [12] was inactive. Besides, the outcome in [13], in [14], in test [15], in [16], in test [17] and in test [18] was inactive.
